These results are taken from PubChem BioAssay (Tox21).

Results filed as inconclusive are left out. Calls of active or inactive are those of the source. Unless noted, the call rests on the fitted dose curve; in most records, active means well fitted curve in the direction sought with a large enough effect in the repeat runs; inconclusive means weak or mixed curves; inactive means no such curve, though single readings can be large; an effect the other way counts as inactive or inconclusive.

Test [1] can be described thus: qHTS assay to identify aromatase inhibitors - cell viability counter screen (AID 743084).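 Further: cells stimulated with testosterone during compound exposure; nearly all actives have a fitted effect of over 55% in size.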 Further: potency means the concentration at half of the fitted maximal effect. In general terms: Quantitative high-throughput screening tests each substance at several concentrations.
The nature of test [2]: qHTS assay to identify small molecule that activate the aryl hydrocarbon receptor (AhR) signaling pathway - cell viability counter screen (AID 743086).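 Further: HepG2 liver cells carrying the AhR DRE luciferase reporter; series mostly up to about 70 µM; nearly all actives have a fitted effect of over 45% in size.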 In outline: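 HepG2-AhR-luc (HG2L7.5c1) cells, 4000/well, treated 24 h at 37 C with compound; viability measured as CellTiter-Fluor fluorescence after 30 min in the same wells as the luciferase read.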
Test [3] addresses Peroxisome proliferator-activated receptor gamma (Homo sapiens) (UniProt P37231). The test is described as follows: qHTS assay to identify small molecule agonists of the peroxisome proliferator-activated receptor gamma (PPARg) signaling pathway (AID 743094; active means well fitted activation curve with a large enough effect in the signal ratio in the repeat runs, not every such curve was filed as active; the % refers to the signal ratio; further: potency means the concentration at half of the fitted maximal effect). In outline: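 Compounds dissolved in DMSO were added to PPARg UAS-bla HEK293H cells for 17 h at 37C, and reporter expression was quantified by fluorescence intensity after 1 h with LiveBLAzer B/G FRET substrate.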

Test [4] shares this target. Briefly: qHTS assay to identify small molecule antagonists of the peroxisome proliferator-activated receptor gamma (PPARg) signaling pathway (AID 743191; calls by dose curve; further: nearly all actives have a fitted effect of over 30% in size; further: potency means the concentration at half of the fitted maximal effect). The method, boiled down: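 GeneBLAzer PPARg UAS-bla HEK293H cells, 5 h post-plating, exposed to compounds 17 h at 37C. LiveBLAzer B/G FRET substrate added for 1 h at room temperature; beta-lactamase reporter read by fluorescence intensity.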

The nature of test [5]: qHTS assay to identify small molecule antagonists of the peroxisome proliferator-activated receptor gamma (PPARg) signaling pathway - cell viability counter screen (AID 743194). Further: nearly all actives have a fitted effect of over 55% in size. Further: potency means the concentration at half of the fitted maximal effect. Conditions: Potency: co-treated with 50 nM rosiglitazone. The method, boiled down:
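Cytotoxicity counter screen in PPARg-bla HEK293H cells, same wells as reporter assay. Compounds plus 50 nM rosiglitazone (final) for 17 h at 37 C, then viability read by CellTiter-Glo luminescence.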

The nature of test [6]: qHTS assay for small molecule agonists of the antioxidant response element (ARE) signaling pathway (AID 743202; active means well fitted activation curve with a large enough effect in the signal ratio in the repeat runs, not every such curve was filed as active; the % refers to the signal ratio; further: potency means the concentration at half of the fitted maximal effect). The method, boiled down:
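ARE-bla HepG2 cells (beta-lactamase reporter under the antioxidant response element), plated 5 hours, then exposed to compounds 16 hours at 37 C. LiveBLAzer B/G FRET substrate added for 2 hours at room temperature; fluorescence intensity read.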

Test [7] can be described thus: qHTS assay for small molecule agonists of the antioxidant response element (ARE) signaling pathway - cell viability counter screen (AID 743203; calls by dose curve; further: nearly all actives have a fitted effect of over 55% in size; further: potency means the concentration at half of the fitted maximal effect). In outline:
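Following 16 hrs of compound treatment at 37C, HepG2 cells with an ARE-controlled beta-lactamase gene were lysed with CellTiter-Glo. Luminescence was read after 30 min at room temperature.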

Test [8] in a line: qHTS assay for small molecule activators of the heat shock response signaling pathway - cell viability counter screen (AID 743209). Further: nearly all actives have a fitted effect of over 50% in size. In outline: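 Readout: CellTiter-Glo luminescence, 30 min at room temperature. System: HSE-bla HeLa cells, 1500/well, plated overnight. Treatment: compounds in DMSO, 5 h at 37 C.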
A short description of test [9]: qHTS assay for small molecule activators of the heat shock response signaling pathway (AID 743210; active means well fitted activation curve with a large enough effect in the signal ratio in the repeat runs, with a control signal flat, not every such curve was filed as active; the % refers to the signal ratio; further: series mostly up to about 63 µM). In outline:
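HSE-bla HeLa cells (beta-lactamase reporter under heat shock response elements), plated overnight, then exposed to compounds 5 h at 37 C; LiveBLAzer B/G FRET substrate added, 2.5 h at room temperature, fluorescence intensity read.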

A short description of test [10]: qHTS assay to identify small molecule agonists of the peroxisome proliferator-activated receptor delta (PPARd) signaling pathway - cell viability counter screen (AID 743211). Further: nearly all actives have a fitted effect of over 55% in size. Further: potency means the concentration at half of the fitted maximal effect. In outline: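 Luminescent ATP viability assay (CellTiter-Glo, 30 min RT) in UAS-bla HEK293H cells carrying the PPAR delta reporter construct, 3000 cells/well, after a 17 h compound treatment at 37 C.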

Test [11] addresses Peroxisome proliferator-activated receptor delta (Homo sapiens) (UniProt Q03181). The test is described as follows: qHTS assay to identify small molecule agonists of the peroxisome proliferator-activated receptor delta (PPARd) signaling pathway (AID 743212; calls by dose curve). In outline: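 GeneBLAzer UAS-bla HEK293H cells carrying a PPARδ construct were exposed to compounds at 37 °C. Beta-lactamase activity was read by FRET fluorescence after 2 h at room temperature with LiveBLAzer B/G substrate.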

Test [12] in a line: qHTS assay to identify small molecule antagonists of the peroxisome proliferator-activated receptor delta (PPARd) signaling pathway - cell viability counter screen (AID 743213). Further: nearly all actives have a fitted effect of over 50% in size. In outline:
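CellTiter-Glo was added to PPARd-bla HEK293H wells following 17 h compound treatment in the presence of 300 nM L165041. Luminescence was recorded after 30 min at room temperature.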

The nature of test [13]: qHTS assay to identify small molecule agonists of the farnesoid-X-receptor (FXR) signaling pathway - cell viability counter screen (AID 743218). Further: nearly all actives have a fitted effect of over 45% in size. Further: potency means the concentration at half of the fitted maximal effect. The method, boiled down: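 Parallel cytotoxicity test: compound-treated (16 h, 37 C) HEK 293T FXR-bla reporter cells were lysed with CellTiter-Glo and luminescence recorded.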
The nature of test [14]: qHTS assay to identify small molecule antagonists of the farnesoid-X-receptor (FXR) signaling pathway - cell viability counter screen (AID 743221; active means well fitted cell-killing curve with a large enough effect in the repeat runs, not every such curve was filed as active; further: nearly all actives have a fitted effect of over 50% in size; further: potency means the concentration at half of the fitted maximal effect). The method, boiled down:
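In GeneBLAzer FXR-UAS-bla HEK 293T cells stimulated with 50 uM chenodeoxycholic acid (final), compounds acted for 16 h at 37 C. Viability was assessed afterwards by CellTiter-Glo luminescence.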

In test [15] the target is Vitamin D3 receptor (Homo sapiens) (UniProt P11473). The test is described as follows: qHTS assay to identify small molecule agonists of the vitamin D receptor (VDR) signaling pathway (AID 743222; calls by dose curve). In outline:
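In VDR-bla cells, compound-induced beta-lactamase expression is quantified by FRET substrate fluorescence. Treatment lasts 16 h at 37C; substrate develops 2 h at room temperature.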

For test [16] the target is unchanged. Briefly: qHTS assay to identify small molecule antagonists of the vitamin D receptor (VDR) signaling pathway (AID 743223; active means well fitted inhibition curve with a large enough effect in the signal ratio in the repeat runs, not every such curve was filed as active; the % refers to the signal ratio). The method, boiled down: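 Agonist 1alpha,25-dihydroxyvitamin D3 (3 nM in well) was added with each compound to VDR-bla cells preincubated 4 h. Cells stood 16 h at 37C, then FRET substrate 2 h at room temperature; fluorescence intensity recorded.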

For test [17], the target named is Aryl hydrocarbon receptor (Homo sapiens) (UniProt P35869). The test is described as follows: qHTS assay to identify small molecule that activate the aryl hydrocarbon receptor (AhR) signaling pathway (AID 743085).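 Further: HG2L7.5c1 human HepG2 liver cells with stably integrated DRE-driven firefly reporter; series mostly up to about 70 µM; nearly all actives have a fitted effect of over 15% in size.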 The method, boiled down: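 24 h compound exposure, 37C, HepG2-derived HG2L7.5c1 cells with DRE-responsive luciferase. Readouts: fluorescence viability, then luminescence at room temperature after 30 min.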
Sequence of Aryl hydrocarbon receptor (Homo sapiens) (P35869 whole entry, looked up): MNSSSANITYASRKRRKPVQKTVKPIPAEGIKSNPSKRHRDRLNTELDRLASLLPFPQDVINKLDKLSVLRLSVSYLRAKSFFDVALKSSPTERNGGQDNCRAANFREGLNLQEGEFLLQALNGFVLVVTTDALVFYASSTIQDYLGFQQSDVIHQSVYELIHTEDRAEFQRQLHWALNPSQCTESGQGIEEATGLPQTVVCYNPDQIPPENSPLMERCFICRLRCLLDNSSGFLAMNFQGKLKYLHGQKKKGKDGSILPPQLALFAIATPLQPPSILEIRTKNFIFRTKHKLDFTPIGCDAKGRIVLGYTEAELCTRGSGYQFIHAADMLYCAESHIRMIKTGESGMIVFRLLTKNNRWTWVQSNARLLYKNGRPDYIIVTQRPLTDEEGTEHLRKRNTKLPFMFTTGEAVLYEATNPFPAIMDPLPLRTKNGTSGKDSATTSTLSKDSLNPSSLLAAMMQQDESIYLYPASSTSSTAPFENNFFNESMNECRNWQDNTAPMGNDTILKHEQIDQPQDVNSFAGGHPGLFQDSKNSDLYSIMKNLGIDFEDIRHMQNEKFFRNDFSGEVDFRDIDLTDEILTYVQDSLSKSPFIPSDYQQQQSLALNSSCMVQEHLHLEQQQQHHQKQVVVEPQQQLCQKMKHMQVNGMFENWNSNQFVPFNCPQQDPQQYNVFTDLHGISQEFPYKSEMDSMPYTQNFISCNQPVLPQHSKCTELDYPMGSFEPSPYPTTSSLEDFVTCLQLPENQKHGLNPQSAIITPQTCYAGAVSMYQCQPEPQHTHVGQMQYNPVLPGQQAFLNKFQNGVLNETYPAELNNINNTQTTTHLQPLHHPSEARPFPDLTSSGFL

Test [18] addresses Bile acid receptor (Homo sapiens) (UniProt Q96RI1). The test is described as follows: qHTS assay to identify small molecule agonists of the farnesoid-X-receptor (FXR) signaling pathway (AID 743220; active means well fitted activation curve with a large enough effect in the signal ratio in the repeat runs, not every such curve was filed as active; the % refers to the signal ratio). The method, boiled down: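 Beta-lactamase reporter under UAS control in GeneBLAzer FXR HEK 293T cells (5000/well) measured with LiveBLAzer FRET substrate after 2 h at room temperature. Compound exposure lasted 16 h at 37C.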

The target in test [19] is Peroxisome proliferator-activated receptor delta (Homo sapiens) (UniProt Q03181). The test is described as follows: qHTS assay to identify small molecule antagonists of the peroxisome proliferator-activated receptor delta (PPARd) signaling pathway (AID 743215; active means well fitted inhibition curve with a large enough effect in the signal ratio in the repeat runs, not every such curve was filed as active; the % refers to the signal ratio;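 further: cells stimulated with agonist L165041 at 300 nM final during compound exposure; series mostly up to about 62 µM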). In outline:
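HEK293H UAS-bla, PPARd; agonist L165041 300 nM final with cpd in DMSO; 37 C 17 h; FRET substrate, RT 2 h; fluorescence intensity.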

The target of test [20] is Bile acid receptor (Homo sapiens) (UniProt Q96RI1). The test is described as follows: qHTS assay to identify small molecule antagonists of the farnesoid-X-receptor (FXR) signaling pathway (AID 743217; active means well fitted inhibition curve with a large enough effect in the signal ratio in the repeat runs, not every such curve was filed as active; the % refers to the signal ratio). The method, boiled down: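 GeneBLAzer FXR-UAS-bla HEK 293T, CDCA-stimulated (50 uM final). Compound treatment 16 h, 37 °C. Detection: beta-lactamase cleavage of B/G FRET substrate, fluorescence.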
Sequence of Bile acid receptor (Homo sapiens) (Q96RI1 whole entry, looked up): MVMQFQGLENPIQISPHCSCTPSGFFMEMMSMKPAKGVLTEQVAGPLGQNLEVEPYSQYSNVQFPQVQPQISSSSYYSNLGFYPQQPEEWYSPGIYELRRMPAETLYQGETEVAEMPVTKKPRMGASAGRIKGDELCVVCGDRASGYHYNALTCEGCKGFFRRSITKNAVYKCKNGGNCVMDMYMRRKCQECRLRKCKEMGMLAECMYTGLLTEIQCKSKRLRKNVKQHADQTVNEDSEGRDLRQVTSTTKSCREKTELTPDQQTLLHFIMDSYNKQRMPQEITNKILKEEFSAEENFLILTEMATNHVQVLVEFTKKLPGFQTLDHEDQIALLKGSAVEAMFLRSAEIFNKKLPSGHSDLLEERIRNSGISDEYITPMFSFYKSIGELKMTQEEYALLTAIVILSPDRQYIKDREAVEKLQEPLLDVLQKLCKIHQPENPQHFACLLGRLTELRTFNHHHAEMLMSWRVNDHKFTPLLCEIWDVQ

Sequence of Vitamin D3 receptor (Homo sapiens) (P11473 whole entry, looked up): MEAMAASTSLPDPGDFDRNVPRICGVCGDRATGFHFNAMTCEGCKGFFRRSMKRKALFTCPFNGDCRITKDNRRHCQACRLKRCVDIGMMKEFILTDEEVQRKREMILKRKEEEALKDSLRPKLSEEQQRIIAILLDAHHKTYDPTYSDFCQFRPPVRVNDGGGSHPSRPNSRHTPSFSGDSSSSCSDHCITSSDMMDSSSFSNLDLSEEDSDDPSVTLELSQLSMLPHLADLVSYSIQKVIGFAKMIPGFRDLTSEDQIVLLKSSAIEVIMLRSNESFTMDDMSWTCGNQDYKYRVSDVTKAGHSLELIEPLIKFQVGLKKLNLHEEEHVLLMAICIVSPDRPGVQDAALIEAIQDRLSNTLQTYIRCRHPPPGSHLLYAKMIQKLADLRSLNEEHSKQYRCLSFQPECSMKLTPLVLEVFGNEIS
Sequence of Peroxisome proliferator-activated receptor delta (Homo sapiens) (Q03181 whole entry, looked up): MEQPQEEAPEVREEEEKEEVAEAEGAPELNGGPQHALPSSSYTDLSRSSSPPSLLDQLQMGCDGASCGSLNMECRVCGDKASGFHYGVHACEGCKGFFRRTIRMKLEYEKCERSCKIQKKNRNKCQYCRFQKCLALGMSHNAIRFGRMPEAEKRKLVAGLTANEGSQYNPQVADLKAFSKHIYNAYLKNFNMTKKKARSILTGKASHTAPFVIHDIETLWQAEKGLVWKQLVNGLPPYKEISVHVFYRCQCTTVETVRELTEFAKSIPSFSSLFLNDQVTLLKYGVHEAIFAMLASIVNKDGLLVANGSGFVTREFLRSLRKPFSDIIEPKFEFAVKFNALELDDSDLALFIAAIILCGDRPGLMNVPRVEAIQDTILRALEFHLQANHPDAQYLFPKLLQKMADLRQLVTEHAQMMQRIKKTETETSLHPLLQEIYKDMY
Sequence of Peroxisome proliferator-activated receptor gamma (Homo sapiens) (P37231 whole entry, looked up): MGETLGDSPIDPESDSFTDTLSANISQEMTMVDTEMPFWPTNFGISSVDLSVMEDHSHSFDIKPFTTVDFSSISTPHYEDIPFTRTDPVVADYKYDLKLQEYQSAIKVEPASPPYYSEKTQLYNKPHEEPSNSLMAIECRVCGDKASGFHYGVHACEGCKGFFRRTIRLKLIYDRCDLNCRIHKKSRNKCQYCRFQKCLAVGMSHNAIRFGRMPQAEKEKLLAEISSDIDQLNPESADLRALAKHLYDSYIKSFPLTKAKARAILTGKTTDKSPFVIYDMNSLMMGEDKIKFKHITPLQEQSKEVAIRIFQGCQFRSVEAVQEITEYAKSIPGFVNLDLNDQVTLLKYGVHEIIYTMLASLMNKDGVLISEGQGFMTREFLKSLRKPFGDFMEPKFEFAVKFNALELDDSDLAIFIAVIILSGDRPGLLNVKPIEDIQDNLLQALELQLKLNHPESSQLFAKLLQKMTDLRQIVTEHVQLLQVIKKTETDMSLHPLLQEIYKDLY

For `NC(=O)CI`, the Potency entry in test [1], in [2], in test [3], in test [4], in [5] and in test [6] was “inactive” throughout. Also, the Potency result in test [7], in test [8], in test [10], in [12], in test [13] and in test [14] was “inactive” each time. Also, the molecule was classed as inactive in test [9], in test [11], in [15] and in test [16].

`C/C(=C\c1ccccc1)[N+](=O)[O-]`: the Potency is 21.7 µM (active) in test [1]; 21.9 µM (active) in test [5]; 15.4 µM (active) in test [7]; 19.5 µM (active) in [10]; 13.8 µM (active) in [13]; 43.6 µM (active) in test [14]. Besides, the Potency result in test [17] is “inactive”.

For the molecule `CCCCC(O)(Cn1cncn1)c1ccc(Cl)cc1Cl` (configuration not stated), the Potency in test [1] is 68.5 µM (active); in test [10] it was 54.9 µM (active). For the same molecule, the Potency result in test [17], in [3], in test [8] and in [13] was “inactive” throughout. Moreover, the result in test [18] was inactive.

Take `O=NN1CCNCC1`: the Potency result in test [1], in [17], in test [4], in [5], in test [6] and in test [7] was “inactive” in each case. The Potency entry in [10], in test [12], in [19] and in test [14] was “inactive” in each case. Further, the molecule was classed as inactive in [11] and in [15].

Take `O=C=Nc1ccc(Cl)cc1`: the Potency entry in test [1], in [2], in [3], in test [4], in test [5] and in [7] was “inactive” each time. Also, the Potency entry in [8], in test [10] and in test [14] was “inactive” in each case. In test [6], the Potency was 43.3 µM (active). In addition, the molecule was called inactive in test [11] and in [15].

For `CCOP(=O)(OCC)Oc1ccc([N+](=O)[O-])cc1`, the Potency result in [1], in test [2], in test [3], in [7], in [8] and in test [10] was “inactive” in each case. Besides, the Potency result in test [19] and in test [14] was “inactive” in each case. The Potency in [4] is 22.1 µM (active). Also, the outcome in test [9], in test [11], in [18] and in [15] was inactive.

`O=[N+]([O-])c1ccccc1CCl`: the Potency result in test [1], in test [2], in [4], in test [5], in test [7] and in test [8] was “inactive” throughout. The Potency entry in [10], in test [12], in [19], in test [20], in [13] and in test [14] was “inactive” throughout. The Potency in [3] is 98.8 nM (active). In addition, the molecule was classed as inactive in test [9], in test [11], in [18] and in test [15].

As to `CCCN(CC1CC1)c1c([N+](=O)[O-])cc(C(F)(F)F)cc1[N+](=O)[O-]`, the Potency entry in [1], in test [2], in test [3], in [4], in test [5] and in [6] was “inactive” each time. The Potency entry in test [7], in [8], in [10], in test [12], in test [19] and in test [20] was “inactive” throughout. The Potency result in [13] and in [14] was “inactive” throughout. In addition, the outcome in test [9], in test [11] and in test [18] was inactive.

Take `COC(N)=O`: the Potency entry in test [1], in test [2], in test [3], in [4], in [5] and in test [7] was “inactive” throughout. The Potency entry in test [8], in test [10], in test [12], in test [19], in test [20] and in [14] was “inactive” throughout. The molecule was called inactive in test [9], in test [11], in [18] and in [15].
